Experimental data: PubChem BioAssay AID743446 (Broad Institute, 2014)
Measured potencies and affinities stand elsewhere. Unmarked numbers belong to inactive results. No rule for the calls is given here.

Experiment: HEK293 cell cytotoxicity, dose response, cytotoxicity control, plate reader, cherry-picked samples (AID 743446)
Conditions: active compounds read low; at 26 µM unless noted

Structure (SMILES) | max activity
N#C[C@@H]1[C@H](c2ccc(C#Cc3ccccc3F)cc2)[C@@H](CO)N1C(=O)C1CCC1 | 28.6% [at 6 µM]
CC(C)N(C(=O)Nc1ccc2nsnc2c1)C(C)C | 12.5%
COc1ccc(Cl)cc1C(=O)Nc1nc2ccccc2[nH]1 | 69.4% [at 0.195 µM]
C[C@H](CO)N1C[C@H](C)[C@H](CN(C)C(=O)Cc2ccccc2)OCCCC[C@H](C)Oc2ccc(NC(=O)Nc3ccc(C(F)(F)F)cc3)cc2C1=O | 12.5% [at 3 µM]
COCCn1c(C)cc(C(=O)CSc2nnc3ccccn23)c1C | -15% [at 6 µM]
Cc1cc(C(=O)Nc2ccc(N3CCCCC3)cc2)no1 | 16% [at 0.195 µM]
COc1cc(NC(=O)c2cccc3c(-c4cnn(C)c4)coc23)cc(OC)c1OC | -34.1%
COc1ccc(-c2cc(C(=O)N3CCCC3)no2)cc1 | 30.6% [at 0.195 µM]
Cc1ccc(-n2nnc(-c3nccn3C)n2)cc1 | -39%
O=C(c1ccc2c(c1)OCCO2)C1CCN(S(=O)(=O)c2ccc(F)cc2)CC1 | 25.1% [at 0.1 µM]
Cc1ccccc1OCC(=O)Nc1cccc(C(=O)O)c1 | 6.54%
O=C(NCCOc1ccccc1)[C@@H]1CCCN1C(=O)c1cccs1 | -12.7% [at 0.05 µM]
COc1ccc(-c2noc(CCC(=O)N3CCN(c4ccc(Cl)cc4)CC3)n2)cc1 | 26.2% [at 12 µM]
CC[C@H](CO)Oc1cc(NCc2ccc(Cl)c(Cl)c2)c2ncn(C(C)C)c2c1 | 27.3% [at 0.05 µM]
O=C(CN1C(=O)c2ccccc2S1(=O)=O)c1ccc2c(c1)OCCCO2 | -22% [at 0.8 µM]
C[C@H](CO)N1C[C@H](C)[C@@H](CN(C)C(=O)Nc2ccc3c(c2)OCO3)Oc2c(cccc2N(C)C)C1=O | -7.24% [at 0.8 µM]
CN(C)c1cccc(C(=O)Nc2nc3ccccc3[nH]2)c1 | 39.2% [at 12 µM]
O=C(Nc1ccc(N2CCN(C(=O)c3ccc(Cl)cc3)CC2)cc1)c1cc2ccccc2o1 | 21.1% [at 0.05 µM]
O=C(CCCc1ccccc1)Nc1cccc(C(=O)O)c1 | 48.9%

Structure (SMILES) | max activity
Cc1cc(-c2ccccc2)n2ncc(-c3ccccc3)c2n1 | 19.9% [at 0.8 µM]
CC(C)Oc1ccc(CNC(=O)CC(c2ccccc2)c2cc(Cl)ccc2O)cc1 (stereo not drawn) | 29.6% [at 0.8 µM]
Nc1ccc(-c2nc3ccc(N)cc3s2)cc1 | 53.7%
Cc1ccc2nc(-c3ccc(NC(=O)c4cccnc4)cc3)oc2c1 | -17.1% [at 0.1 µM]
O=C(O)c1cccc(-c2nc3ccccc3[nH]2)c1 | -25.9% [at 0.38 µM]
C=CCN1CCN(C(=O)CCCc2ccccc2)CC1 | 69.3% [at 12 µM]
COc1cccc(-c2cc(C(=O)Nc3cccc(O)c3)no2)c1 | -7.14%
N#C[C@@H]1[C@H](c2ccc(C#CC3CCCCC3)cc2)[C@@H](CO)N1S(=O)(=O)c1ccccc1 | 39.8% [at 12 µM]
c1ccc(-n2cnnc2SCc2cn3cccnc3n2)cc1 | 82.5% [at 0.8 µM]
COc1ccc(-c2nc(N)n(C(=O)c3cccs3)n2)cc1 | 49.5%
O=C(Nc1nc2cc3c(cc2s1)OCO3)c1ccco1 | 45.6% [at 0.05 µM]
COc1ccccc1N/C=C/c1onc(C)c1[N+](=O)[O-] | -8.08% [at 0.8 µM]
COc1ccc(CC(=O)Nc2cccc(-c3nnc(-c4cccc(C)c4)o3)c2)cc1OC | -27%
CCS(=O)(=O)N1Cc2ccccc2CC1C(=O)Nc1nc2ccccc2s1 (stereo not drawn) | 11.4% [at 0.38 µM]
CCCNC(=O)Nc1ccc2c(c1)C(=O)N(C)C[C@H](OC)[C@H](C)CN(Cc1ccc(-c3ccccn3)cc1)[C@@H](C)CO2 | 32.1% [at 0.75 µM]
Cc1ccc(Nc2nc(N)c3ccccc3n2)cc1C | -37.4%
Cc1ccc(S(=O)(=O)N(C)C[C@H]2Oc3cc(Br)ccc3S(=O)(=O)N([C@H](C)CO)C[C@H]2C)cc1 | 10.1% [at 1.6 µM]
COc1ccc(NC(=O)N(C)C[C@@H]2OCCCC[C@H](C)Oc3ccc(NC(=O)NC4CCCCC4)cc3C(=O)N([C@H](C)CO)C[C@@H]2C)cc1 | 7.92% [at 0.195 µM]
Cc1ccc(S(=O)(=O)Nc2ccc3c(c2)C(=O)N([C@H](C)CO)C[C@@H](C)[C@H](CN(C)S(=O)(=O)c2cccs2)OCCCC[C@@H](C)O3)cc1 | -17.3% [at 12 µM]
